# Results filed as inconclusive are left out. Entries that show only a call come without a potency. Calls of active or inactive are those of the source. Calls come from the whole dose curve; as a rule, active = well fitted cell-killing curve with a large enough effect; inconclusive = small, poorly fitted or top-dose-only effect, or effect the other way; inactive = flat fitted curve, though single readings scatter. Where a SMILES comes first, the peptide text is derived from it. [ ]: non-standard residue; d: D form. ξ: configuration not given here. ξPhe(βξ-Me) = CC(c1ccccc1)C(N)C(=O)O; GABA = NCCCC(=O)O
# Test system: C33A
# Experiment: Primary qHTS to identify gynecologic anti-cancer compounds using libraries of approved drugs and bioactive compounds (AID 1345084); note: nearly all actives have a fitted effect of over 55% in size
# Conditions: Gynecologic cancer cell panel viability, ATPlite luminescence, 48 h; series mostly up to 57.5 µM
# Outline: (§1)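 48 h compound exposure at 37 C, 5% CO2; five-point qHTS. ATPlite luminescence readout of cell ATP.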
Compound,Potency,"activity change, negative = cytotoxicity"
C[C@@H]1CC[C@H]2C(C)(C)[C@H](O)[C@H](O)C[C@]2(C)[C@@]12Cc1c(O)cc3c(c1O2)CNC3=O,inactive,
C[C@H]1[C@H](C)CC[C@]2(C(=O)O[C@@H]3O[C@H](CO)[C@@H](O)[C@H](O)[C@H]3O)CC[C@]3(C(=O)O)C(=CCC4[C@@]5(C)CC[C@H](O[C@@H]6O[C@H](CO)[C@@H](O)[C@H](O)[C@H]6O)C(C)(C)C5CC[C@]43C)[C@H]12 (stereo not given in full),,2.9% [at 11.6 µM] (inactive)
C1CCN2CC3C[C@@H](CN4CCCC[C@@H]34)[C@H]2C1,inactive,
O=C(COc1ccc(Cl)cc1)NC1CCC(NC(=O)COc2ccc(Cl)cc2)CC1 (stereo not given),inactive,
COc1cc(C(O)C(CO)Oc2ccc(CCCO[C@@H]3O[C@@H](C)[C@H](O)[C@@H](O)[C@H]3O)cc2OC)ccc1O (stereo not given in full),inactive,
CC(C)=CC/C=C(/C)[C@H]1CC[C@]2(C)[C@@H]1[C@H](O)CC1[C@@]3(C)CC[C@H](O)C(C)(C)[C@@H]3[C@@H](O[C@@H]3O[C@H](CO)[C@@H](O)[C@H](O)[C@H]3O[C@@H]3O[C@@H](C)[C@H](O)[C@@H](O)[C@H]3O)C[C@]12C (stereo not given in full),inactive,
CC1CC(O)C2(C)C(C(=O)O)=CCCC2C1(C)CCc1ccoc1 (stereo not given),inactive,
C/C=C(\C)C(=O)O[C@@H]1CC2[C@@H](CC=C3C[C@@H](O[C@H]4C[C@H](OC)[C@H](O[C@H]5C[C@H](OC)[C@H](O[C@H]6C[C@H](OC)[C@H](O[C@H]7C[C@@H](OC)[C@H](O[C@@H]8O[C@H](CO)[C@@H](O)[C@H](O)[C@H]8O)[C@@H](C)O7)[C@@H](C)O6)[C@@H](C)O5)[C@@H](C)O4)CC[C@@]32C)[C@@]2(O)CC[C@H](C(C)=O)[C@@]12C (stereo not given in full),,1.71% [at 6.55 µM] (inactive)
C[C@@H]1O[C@@H](O[C@H]2[C@H](OC(=O)[C@]34CCC(C)(C)C[C@H]3C3=CCC5[C@@]6(C)C[C@H](O)[C@H](O[C@@H]7O[C@H](CO[C@@H]8OC[C@H](O)[C@H](O)[C@H]8O)[C@@H](O)[C@H](O)[C@H]7O)C(C)(C)C6CC[C@@]5(C)[C@]3(C)C[C@H]4O)OC[C@@H](O)[C@@H]2O)[C@H](O)[C@H](O[C@@H]2OC[C@](O)(CO)[C@H]2O)[C@H]1O[C@@H]1OC[C@H](O)[C@H](O[C@@H]2OC[C@@H](O)[C@H](O)[C@H]2O)[C@H]1O (stereo not given in full),,-0.101% [at 6.55 µM] (inactive)
O=C(NCC(=O)N1CC[C@H](NC2CCC(O)(c3ccc(-c4ncccn4)cn3)CC2)C1)c1cccc(C(F)(F)F)c1 (stereo not given in full),inactive,
CCNC(=O)CCC/C=C\C[C@@H]1[C@@H](/C=C/C(O)CCc2ccccc2)[C@@H](O)C[C@@H]1O (stereo not given in full),inactive,

# Test system: CAOV3
# Experiment: as above
# Conditions: Gynecologic cancer cell panel viability, ATPlite luminescence, 48 h; series mostly up to 57.5 µM
# Outline: as §1
Compound,"activity change, negative = cytotoxicity",Potency
O=C(OCc1cccc(O)c1O[C@@H]1O[C@H](CO)[C@@H](O)[C@H](O)[C@H]1O)C1(O)C(=O)C2C=CC1C1C=CC(=O)C(O)(C(=O)OCc3cccc(O)c3O[C@@H]3O[C@H](CO)[C@@H](O)[C@H](O)[C@H]3O)C21 (stereo not given in full),-10.6% [at 11.6 µM] (inactive),
C/C=C(\C)C(=O)O[C@H]1[C@H](O)[C@]2(COC(C)=O)[C@H](O)C[C@]3(C)C(=CCC4[C@@]5(C)CC[C@H](O[C@@H]6O[C@H](C(=O)O)[C@@H](O[C@@H]7O[C@H](CO)[C@@H](O)[C@H](O)[C@H]7O)[C@H](O)[C@H]6O[C@@H]6O[C@H](CO)[C@@H](O)[C@H](O)[C@H]6O)[C@](C)(CO)C5CC[C@]43C)[C@@H]2CC1(C)C (stereo not given in full),-14.1% [at 11.6 µM] (inactive),
CC(=O)O[C@@H]1C[C@@]23C[C@@]24CC[C@H](OC2OC[C@@H](O)[C@H](O)[C@H]2O)C(C)(C)[C@@H]4CC[C@H]3[C@]2(C)CC3OC4(C[C@@H](C)C3[C@@]12C)OCC1(C)OC14 (stereo not given in full),,inactive
COc1ccc2c(c1O)OC[C@H]1c3ccc(O)cc3O[C@@H]21,,inactive
CC1=CC(=O)C2C(C)(C)CCCC2(C)C12CCC1(COC(=O)C1)O2 (stereo not given),,inactive
C[C@]1(O)CC[C@@H]2C(C(=O)O)=CO[C@@H](O[C@@H]3O[C@H](COC(=O)c4ccc(O)cc4)[C@@H](O)[C@H](O)[C@H]3O)[C@@H]21,,inactive
O=C(c1ccccn1)c1cnn2c(-c3ccncc3)ccnc12,,inactive
C=CC1(C)C=C2C(O)CC3C(C)(C(=O)O)CCCC3(C)C2CC1 (stereo not given),,inactive
COC(=O)C1=CO[C@@H](O[C@@H]2O[C@H](COC(=O)/C=C/c3cc(OC)c(O)c(OC)c3)[C@@H](O)[C@H](O)[C@H]2O)[C@@H]2C(CO)=CC[C@H]12,,inactive
CC12CCC3C(C)(C)C(O)CCC3(C)C1Cc1c(oc(C(=O)O)cc1=O)O2 (stereo not given),,inactive
C=C(C)C(C)C1OC23CC4(CO2)C(CCC2C5(C)CCC(OC6OCC(O)C(OC7OC(CO)C(O)C(OC8OCC(O)C(O)C8O)C7O)C6OC6OC(CO)C(O)C6O)C(C)(C)C5CCC24C)C3C(C)(O)C1OC(C)=O (stereo not given),4.55% [at 11.6 µM] (inactive),
CC(=O)Oc1cc2c(s1)CCN([C@H](C(=O)C1CC1)c1ccccc1F)C2,,inactive
Cc1ncc([N+](=O)[O-])n1CC(O)CN1CCOCC1 (stereo not given),,inactive
O=C(c1ccc(NS(=O)(=O)c2cccc3cccnc23)cc1)N1CCN(CC2CC2)CC1,,inactive
C/C(=C\CCC(C)(O)c1ccc(C)cc1)C(=O)O (stereo not given),,inactive
COc1cc(C2Oc3c(OC)cc(/C=C/C(=O)OC[C@H]4O[C@@H](OC(C)(C)C(=O)O)[C@H](O)[C@@H](O)[C@@H]4O)cc3C2CO)ccc1O (stereo not given in full),,inactive
CC(C)CC1NC(=O)C(C(C)c2ccccc2)NC(=O)C(C(C)C)NC(=O)C(C)NC(=O)CCCNC(=O)C(Cc2c[nH]c3ccccc23)NC(=O)C(C)NC1=O (stereo not drawn) (cyclo([GABA]AV[ξPhe(βξ-Me)]LAW); configuration not given here),,inactive
C=CC1C(O[C@@H]2O[C@H](CO)[C@@H](O)[C@H](O)[C@H]2O)OC=C(C(=O)OC)C1CC(=O)O (stereo not given in full),,inactive
CC1CCC2(NC1)OC1C(=O)C3C4CCC5CC(O[C@@H]6O[C@H](CO)[C@@H](O)[C@H](O)[C@H]6O[C@@H]6O[C@@H](C)[C@H](O)[C@@H](O)[C@H]6O)CCC5(C)C4CCC3(C)C1C2C (stereo not given in full),,inactive
C=C(C(=O)O)C1CCC(C)C2CCC(=O)OC2(C)C1 (stereo not given),,inactive

Compound,"activity change, negative = cytotoxicity",Potency
CC1(C)C(=O)N2c3ccccc3[C@]3(CC(n4cnc5ccccc5c4=O)C(=O)O3)[C@H]2N1O (stereo not given in full),,inactive
CC(C)c1nc(N(C)S(C)(=O)=O)nc(-c2ccc(F)cc2)c1/C=C/[C@@H](O)C[C@@H](O)CC(=O)O,,inactive
O=C(O)Cc1nn(Cc2nc3cc(C(F)(F)F)ccc3s2)c(=O)c2nccnc12,,inactive
O=C(O)CCc1cc2ccoc2cc1O[C@@H]1O[C@H](CO[C@@H]2OC[C@](O)(CO)[C@H]2O)[C@@H](O)[C@H](O)[C@H]1O,,inactive
COc1ccc(/C=C/C(=O)O[C@@H]2[C@@H](OC(C)=O)[C@@H](OC(C)=O)[C@H](O[C@H]3[C@@H]4C=CO[C@@H](O[C@@H]5O[C@H](CO)[C@@H](O)[C@H](O)[C@H]5O)[C@@H]4[C@@]4(CO)O[C@@H]34)O[C@H]2C)cc1O,,inactive
C=CC(C)(O)CC/C=C(\C)C(=O)OC1CC2(C(=O)O)CCC3(C)C(=CCC4C5(C)CCC(OC6OC(COC7OCC(O)C(O)C7O)C(O)C(OC7OCC(O)C(O)C7O)C6OC6OC(CO)C(O)C(O)C6OC6OCC(O)C(O)C6O)C(C)(C)C5CCC43C)C2CC1(C)C (stereo not given),2.82% [at 6.55 µM] (inactive),
C=C1CC2[C@]3(C)C(=C(O)C(=O)[C@@]2(C)[C@]2(C(=O)OC)C(=O)C(C)OC(=O)[C@@]12C)C(C)(C)C(=O)CC3O (stereo not given in full),,inactive
C=C1CCC(OC(C)=O)C2(C)CC3(O)OC(=O)C(C)=C3CC12 (stereo not given),,inactive
C[C@@H]1CC[C@H]2C(C)(C)[C@H](O)[C@H](O)C[C@]2(C)[C@@]12Cc1c(O)cc3c(c1O2)CNC3=O,,inactive
C[C@H]1[C@H](C)CC[C@]2(C(=O)O[C@@H]3O[C@H](CO)[C@@H](O)[C@H](O)[C@H]3O)CC[C@]3(C(=O)O)C(=CCC4[C@@]5(C)CC[C@H](O[C@@H]6O[C@H](CO)[C@@H](O)[C@H](O)[C@H]6O)C(C)(C)C5CC[C@]43C)[C@H]12 (stereo not given in full),0.882% [at 11.6 µM] (inactive),
C1CCN2CC3C[C@@H](CN4CCCC[C@@H]34)[C@H]2C1,,inactive
O=C(COc1ccc(Cl)cc1)NC1CCC(NC(=O)COc2ccc(Cl)cc2)CC1 (stereo not given),,inactive
COc1cc(C(O)C(CO)Oc2ccc(CCCO[C@@H]3O[C@@H](C)[C@H](O)[C@@H](O)[C@H]3O)cc2OC)ccc1O (stereo not given in full),,inactive
CC(C)=CC/C=C(/C)[C@H]1CC[C@]2(C)[C@@H]1[C@H](O)CC1[C@@]3(C)CC[C@H](O)C(C)(C)[C@@H]3[C@@H](O[C@@H]3O[C@H](CO)[C@@H](O)[C@H](O)[C@H]3O[C@@H]3O[C@@H](C)[C@H](O)[C@@H](O)[C@H]3O)C[C@]12C (stereo not given in full),,inactive
CC1CC(O)C2(C)C(C(=O)O)=CCCC2C1(C)CCc1ccoc1 (stereo not given),,inactive
C/C=C(\C)C(=O)O[C@@H]1CC2[C@@H](CC=C3C[C@@H](O[C@H]4C[C@H](OC)[C@H](O[C@H]5C[C@H](OC)[C@H](O[C@H]6C[C@H](OC)[C@H](O[C@H]7C[C@@H](OC)[C@H](O[C@@H]8O[C@H](CO)[C@@H](O)[C@H](O)[C@H]8O)[C@@H](C)O7)[C@@H](C)O6)[C@@H](C)O5)[C@@H](C)O4)CC[C@@]32C)[C@@]2(O)CC[C@H](C(C)=O)[C@@]12C (stereo not given in full),-0.474% [at 6.55 µM] (inactive),
C[C@@H]1O[C@@H](O[C@H]2[C@H](OC(=O)[C@]34CCC(C)(C)C[C@H]3C3=CCC5[C@@]6(C)C[C@H](O)[C@H](O[C@@H]7O[C@H](CO[C@@H]8OC[C@H](O)[C@H](O)[C@H]8O)[C@@H](O)[C@H](O)[C@H]7O)C(C)(C)C6CC[C@@]5(C)[C@]3(C)C[C@H]4O)OC[C@@H](O)[C@@H]2O)[C@H](O)[C@H](O[C@@H]2OC[C@](O)(CO)[C@H]2O)[C@H]1O[C@@H]1OC[C@H](O)[C@H](O[C@@H]2OC[C@@H](O)[C@H](O)[C@H]2O)[C@H]1O (stereo not given in full),12.2% [at 6.55 µM] (inactive),
O=C(NCC(=O)N1CC[C@H](NC2CCC(O)(c3ccc(-c4ncccn4)cn3)CC2)C1)c1cccc(C(F)(F)F)c1 (stereo not given in full),,inactive
CCNC(=O)CCC/C=C\C[C@@H]1[C@@H](/C=C/C(O)CCc2ccccc2)[C@@H](O)C[C@@H]1O (stereo not given in full),,inactive

# — PubChem BioAssay (NCATS)
